According to PubChem BioAssay:
Active and inactive are the calls of the source.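 The calls were made as follows, unless noted: active = inhibition above 20% together with a positive visual image hit; inconclusive = visual image hit but inhibition not above 20%; inactive = no visual image hit.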

Legend:
[1] = inhibitors of TNFa-induced NFkB p65 translocation, primary screen, imaging, HUVEC, MLSMR starter and 10KST1 sets (AID 438); details: HUVEC TNFa-induced p65 nuclear translocation; cell count: measured here: nuclei count (cytotoxicity indicator), at 2.08 µM; inhibition: at 2 µM, stronger effect = higher value, 0% TNFa-plus-vehicle, 100% no-TNFa wells;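 also: compound added about 3h40 before a 20 min TNFalpha stimulation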;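 as to inhibition: signal is the nuclear over cytoplasmic p65 intensity ratio per well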
[2] = inhibitors of mutant huntingtin aggregation, primary screen, imaging, exon1htt(103Q)mCFP cells, high-content imaging (AID 483;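 active = visual image review flags a hit and inhibition of aggregation exceeds 20%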;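 also: compound exposure lasted 3 days before fixation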;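 as to nuclei count: percent of the per-plate median nuclei count of sample wells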); details: exon1htt(103Q)mCFP cell line, aggregate imaging, at 2 µM; inhibition of aggregation: stronger effect = higher value; nuclei count: measured here: cell count, toxicity
[3] = inhibitors of E-selectin induction by TNFa, primary screen, imaging, HUVEC, immunofluorescence, MLSMR starter and 10KST1 sets (AID 487;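 active = visually confirmed hit in the image check and inhibition above 20%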;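 as to inhibition: signal is fraction of cell area covered by stained E-selectin grains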;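 as to nuclei count: 100% = median nuclei count of all wells on the same plate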); details: HUVEC TNFalpha-induced E-selectin immunofluorescence imaging, at 2 µM; inhibition: stronger effect = higher value; nuclei count: measured here: cell number, toxicity
[4] = molecular target: Voltage-gated potassium channel subunit beta-2 (Rattus norvegicus) (UniProt P62483); experiment: KvBeta enzyme negative modulators, primary screen, biochemical, NADPH fluorescence (AID 622;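 active = fluorescence slope higher than the sample average by over 3 SD, cut at about -0.22 in these data, passing the limit was not always enough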;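 also: slope of raw intensity against log time taken from 70 to 1610 s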); details: recombinant KvBeta, 4-cyanobenzaldehyde reduction, at 10 µM, stronger effect = higher value
[5] = molecular target: Voltage-gated potassium channel subunit beta-2 (Rattus norvegicus) (UniProt P62483); experiment: KvBeta positive modulators, primary screen, biochemical, NADPH fluorescence (AID 623;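 active = NADPH fluorescence slope more negative than the mean of all samples by about 3 SD, 99.7% confidence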;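 also: fluorescence intensity change per second fitted from 20 to 320 s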); details: Recombinant KvBeta, NADPH fluorescence decrease slope, 10 min; at 10 µM; stronger effect = lower value
[6] = molecular target: Alpha-2C adrenergic receptor (Homo sapiens) (UniProt P18825); experiment: modulators of alpha2C/GIRK thallium flux, primary screen, cell-based, HEK293 alpha2C/GIRK1/2 (AID 624;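 active = fluorescence slope after compound addition differing from the mean of all screened samples at 99.7% confidence, in either direction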;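 also: slope of fluorescence ratio to pre-addition baseline per second over 15 to 24 s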); details: thallium flux BTC fluorescence, at 10 µM, actives lie on both sides
[7] = inhibitors of Sendai virus-induced IRF3 signaling, primary screen, TLR/RLR signaling modifier project, cell-based, Sendai virus stimulus, luciferase, 10K MLSCN set (AID 602276;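 active = inhibition at or above 50% at 10 µM; inactive = inhibition below 50%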;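 also: firefly luciferase from ISG56 promoter only with Renilla not read in this screen; 0% = Sendai virus plus DMSO and 100% = medium plus DMSO without virus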); details: HEK293 RL24 IRF3 luciferase reporter, at 10 µM, stronger effect = higher value
[8] = inhibitors of poly I:C-induced TLR3 signaling, primary screen, cell-based, poly I:C stimulus, luciferase, 10K MLSCN set (AID 602277;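 active = inhibition of the reporter signal at or above 50%; inactive = inhibition below 50%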); details: HEK293-TLR3 RL24 IRF3 luciferase reporter, at 10 µM, stronger effect = higher value

Chain of Voltage-gated potassium channel subunit beta-2 (Rattus norvegicus) (P62483 whole entry, looked up): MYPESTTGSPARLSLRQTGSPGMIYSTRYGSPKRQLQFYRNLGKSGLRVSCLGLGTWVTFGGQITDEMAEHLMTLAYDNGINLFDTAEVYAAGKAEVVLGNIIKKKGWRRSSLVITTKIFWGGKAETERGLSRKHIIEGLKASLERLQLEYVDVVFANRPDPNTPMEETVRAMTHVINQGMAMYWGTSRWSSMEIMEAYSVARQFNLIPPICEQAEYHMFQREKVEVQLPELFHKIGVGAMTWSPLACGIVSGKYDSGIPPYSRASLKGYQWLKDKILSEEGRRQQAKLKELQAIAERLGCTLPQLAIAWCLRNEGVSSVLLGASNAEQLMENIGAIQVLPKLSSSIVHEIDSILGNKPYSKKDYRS
Chain of Alpha-2C adrenergic receptor (Homo sapiens) (P18825 whole entry, looked up): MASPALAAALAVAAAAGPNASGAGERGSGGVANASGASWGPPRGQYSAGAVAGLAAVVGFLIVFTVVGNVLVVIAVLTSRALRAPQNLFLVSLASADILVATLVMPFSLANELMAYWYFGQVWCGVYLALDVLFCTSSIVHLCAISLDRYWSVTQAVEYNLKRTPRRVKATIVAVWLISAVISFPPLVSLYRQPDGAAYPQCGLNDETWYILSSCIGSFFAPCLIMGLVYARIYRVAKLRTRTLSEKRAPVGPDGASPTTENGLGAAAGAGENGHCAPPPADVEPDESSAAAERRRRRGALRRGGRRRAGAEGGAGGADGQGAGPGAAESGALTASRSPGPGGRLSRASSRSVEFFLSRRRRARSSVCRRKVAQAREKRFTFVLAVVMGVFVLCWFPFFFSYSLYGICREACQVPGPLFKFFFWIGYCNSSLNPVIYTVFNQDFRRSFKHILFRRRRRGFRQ

Row | Structure (SMILES) | cell count [1] | inhibition [1] | inhibition of aggregation [2] | nuclei count [2] | inhibition [3] | nuclei count [3] | fluorescence slope [4] | NADPH fluorescence slope [5] | slope [6] | inhibition [7] | inhibition [8]
1 | O=C(NCc1ccccc1)c1ccc(OC2CSC2)cc1 | 655 | -30.1% (inactive) | 9.3% (inactive) | 97.9% | -45.7% (inactive) | 108% | -0.486 (inactive) | -4.6e-05 (inactive) | 0.00606 (inactive) | -8.59% (inactive) | -14.1% (inactive)
2 | Cn1c(=O)c2c(nc(NCCCO)n2C/C=C/c2ccccc2)n(C)c1=O | 401 | -1.8% (inactive) | 1.8% (inactive) | 112% | -45.2% (inactive) | 153% | -0.336 (inactive) | 9.8e-06 (inactive) | 0.004 (inactive) | 22.3% (inactive) | 34.2% (inactive)
3 | CCn1c(CSc2nc(C)cc(C)n2)nnc1SCC(=O)Nc1ccccc1 | 579 | 1.9% (inactive) | -15.5% (inactive) | 101% | -38.7% (inactive) | 142% | -0.436 (inactive) | -3.8e-05 (inactive) | 0.00615 (inactive) | -15.1% (inactive) | -10.7% (inactive)
4 | COc1ccc(C)cc1S(=O)(=O)Nc1cccnc1 | 283 | 0.4% (inactive) | 13.9% (inactive) | 78.8% | -61.4% (inactive) | 90% | -0.475 (inactive) | -3.8e-05 (inactive) | 0.00515 (inactive) | 25.8% (inactive) | 25.5% (inactive)
5 | CCCCCc1c(C)nc(N2CCc3ccccc32)[nH]c1=O | 398 | -2.2% (inactive) | -1.3% (inactive) | 112% | -5.8% (inactive) | 89.4% | -0.609 (inactive) | 1.7e-05 (inactive) | 0.00814 (inactive) | 13.9% (inactive) | -33.8% (inactive)
6 | COC(=O)C1(C(F)(F)F)N=C2Sc3ccccc3N2C(N2CCOCC2)=N1 (centres undefined) | 760 | -8.1% (inactive) | 8.1% (inactive) | 76.2% | -62.6% (inactive) | 107% | -0.54 (inactive) | -4.9e-05 (inactive) | 0.00667 (inactive) | 11.6% (inactive) | 26.4% (inactive)
7 | Nc1nnc(C(=O)c2ccccc2N)s1 | 384 | -5.3% (inactive) | -21% (inactive) | 99.9% | -41.8% (inactive) | 106% | -0.438 (inactive) | -0.000136 (inactive) | 0.00502 (inactive) | -1.19% (inactive) | -4.86% (inactive)
8 | CCNc1ccc(C(=O)OCC)cc1NC(=O)c1cc(S(=O)(=O)N2CCOCC2)ccc1C | 772 | 7.3% (inactive) | 31.2% (inactive) | 93.3% | -81.9% (inactive) | 114% | -0.551 (inactive) | 4.9e-05 (inactive) | 0.00574 (inactive) | -4.65% (inactive) | -25.5% (inactive)
9 | O=C(CCS(=O)(=O)c1cccc2nsnc12)N1CCN(Cc2ccc3c(c2)OCO3)CC1 | 582 | 4.1% (inactive) | -47.2% (inactive) | 53.4% | -84.7% (inactive) | 97.8% | -0.533 (inactive) | -4.8e-05 (inactive) | 0.00459 (inactive) | 2.36% (inactive) | 14.2% (inactive)
10 | O=C(NCc1ccc2c(c1)OCO2)c1ccccn1 | 345 | -2% (inactive) | 18.9% (inactive) | 100% | 5.4% (inactive) | 122% | -0.375 (inactive) | 4.1e-05 (inactive) | 0.00534 (inactive) | -23.2% (inactive) | -28.1% (inactive)
11 | CCn1c(C(=O)N2CCCC(C(=O)NCCCc3ccccc3)C2)cc2sccc21 (centres undefined) | 618 | -12% (inactive) | 40.9% (active) | 123% | -19.4% (inactive) | 104% | -0.583 (inactive) | -1.2e-05 (inactive) | 0.00576 (inactive) | -0.231% (inactive) | -1.26% (inactive)
12 | CCCOc1ccc(N2C(=O)CC(SCCN)C2=O)cc1 (centres undefined) | 428 | -8.7% (inactive) | -9.8% (inactive) | 116% | -48.7% (inactive) | 116% | -0.4 (inactive) | -1.8e-05 (inactive) | 0.00441 (inactive) | -37.6% (inactive) | -77.1% (inactive)
13 | N#Cc1nc(-c2ccccc2Cl)oc1N1CCOCC1 | 332 | 5% (inactive) | 10.4% (inactive) | 96.7% | -53.5% (inactive) | 116% | -0.356 (inactive) | 3.4e-06 (inactive) | 0.00468 (inactive) | 5.17% (inactive) | -5.75% (inactive)
14 | CCn1cc(C(C)NC(=O)COc2ccc(Cl)cc2C)c(C)n1 (centres undefined) | 713 | -14.6% (inactive) | 0.6% (inactive) | 130% | -64.7% (inactive) | 105% | -0.404 (inactive) | -2.9e-05 (inactive) | 0.00313 (inactive) | 1.5% (inactive) | 14.6% (inactive)
15 | CSc1nc2c(c(=O)n1C)SC(C)C2 (centres undefined) | 612 | 8.7% (inactive) | -10.1% (inactive) | 111% | -32.9% (inactive) | 115% | -0.567 (inactive) | -4.8e-05 (inactive) | 0.00545 (inactive) | 4.05% (inactive) | 31.4% (inactive)
16 | CCc1ccc(CN(C)CCc2ccccn2)cc1 | 590 | -7.7% (inactive) | 7.2% (inactive) | 108% | -61.6% (inactive) | 94% | -0.482 (inactive) | -0.000258 (inactive) | 0.00499 (inactive) | 5.44% (inactive) | 7.65% (inactive)
17 | CCCNS(=O)(=O)c1ccc(OCC(=O)NCc2ccco2)cc1 | 603 | 11.7% (inactive) | -6% (inactive) | 110% | -76.7% (inactive) | 126% | -0.478 (inactive) | 8.5e-05 (inactive) | 0.00584 (inactive) | -6.02% (inactive) | -17.4% (inactive)
18 | CCCn1c(C)cc(C(=O)COc2ncnc3sccc23)c1C | 312 | 2.9% (inactive) | 11.2% (inactive) | 65.8% | -66.8% (inactive) | 115% | -0.556 (inactive) | 2.3e-05 (inactive) | 0.00512 (inactive) | -64% (inactive) | -108% (inactive)
19 | CC(NC(=O)Nc1ccccc1)C(c1cccs1)N1CCOCC1 (centres undefined) | 606 | -0.5% (inactive) | -6.2% (inactive) | 97.6% | -2.9% (inactive) | 111% | -0.6 (inactive) | -9.3e-06 (inactive) | 0.00654 (inactive) | 1.55% (inactive) | 31% (inactive)
20 | Cn1c(=O)c2c(nc(CN3CCN(Cc4ccccc4)CC3)n2Cc2cccc(Cl)c2)n(C)c1=O | 488 | -13.1% (inactive) | 6.5% (inactive) | 100% | 10.1% (inactive) | 98% | -0.562 (inactive) | -5.1e-05 (inactive) | 0.00606 (inactive) | 15.9% (inactive) | 48.7% (inactive)
21 | O=C(c1csc2ccccc12)n1cccn1 | 327 | 5.6% (inactive) | 6% (inactive) | 99.2% | 4.5% (inactive) | 105% | -0.502 (inactive) | -3.1e-05 (inactive) | 0.00494 (inactive) | 19% (inactive) | 21.3% (inactive)
22 | O=C1CCc2cc(S(=O)(=O)N3CCC(C(=O)Nc4nccs4)CC3)ccc2N1 | 821 | 3.9% (inactive) | -29.1% (inactive) | 105% | -38.5% (inactive) | 102% | -0.593 (inactive) | -4.4e-05 (inactive) | 0.00714 (inactive) | 18.5% (inactive) | 28.2% (inactive)
23 | Nc1nc(N2C(=O)C3CC=CCC3C2=O)nn1-c1ccccc1 (centres undefined) | 444 | 20.1% (inactive) | -11.6% (inactive) | 109% | -23.5% (inactive) | 132% | -0.474 (inactive) | 2.4e-05 (inactive) | 0.00364 (inactive) | -8.69% (inactive) | 23.3% (inactive)
24 | Cc1cc(C)n2nc(S(=O)(=O)N(C)c3ccccc3)nc2n1 | 679 | -2.6% (inactive) | 16.2% (inactive) | 102% | -66.9% (inactive) | 114% | -0.568 (inactive) | -5.7e-05 (inactive) | 0.00717 (inactive) | 7.86% (inactive) | 34.2% (inactive)
25 | CCOCCn1c(CN2CCN(CC)CC2)nc2c1c(=O)n(C)c(=O)n2C | 638 | 2.9% (inactive) | 12.8% (inactive) | 92.7% | -15.7% (inactive) | 110% | -0.568 (inactive) | -2.7e-05 (inactive) | 0.0075 (inactive) | 4.19% (inactive) | 33.7% (inactive)
26 | CCCN(CC1CC1)C(=O)Nc1ccccc1C | 693 | -11.6% (inactive) | 9.8% (inactive) | 101% | -32.9% (inactive) | 103% | -0.529 (inactive) | 3.7e-05 (inactive) | 0.00657 (inactive) | -4.1% (inactive) | -19% (inactive)
27 | CCn1cc(C2=NCC(C)O2)c2ccccc21 (centres undefined) | 487 | 5% (inactive) | -14% (inactive) | 83.2% | -128% (inactive) | 102% | -0.595 (inactive) | -9.7e-06 (inactive) | 0.00619 (inactive) | 12.7% (inactive) | 25.5% (inactive)
28 | O=C(Nc1ccc2snnc2c1)N1CCN(c2ccccc2)CC1 | 454 | 1.6% (inactive) | 0.7% (inactive) | 101% | 0.3% (inactive) | 117% | -0.425 (inactive) | 7.2e-06 (inactive) | 0.00518 (inactive) | 4.94% (inactive) | -57.8% (inactive)
29 | CC1CCN(Cc2ccc(-c3nn[nH]n3)cc2)CC1 | 582 | -2.9% (inactive) | 17.9% (inactive) | 96.8% | -29.4% (inactive) | 90.6% | -0.659 (inactive) | 2.2e-05 (inactive) | 0.00582 (inactive) | 15.7% (inactive) | 27.1% (inactive)
